ALDH1A1 inh: qHTS Assay for Inhibitors of Aldehyde Dehydrogenase 1 (ALDH1A1) | Purified ALDH1A1, NADH fluorescence, propionaldehyde substrate | Aldehyde dehydrogenase 1A1 (Homo sapiens), P00352 | actives 7.3% (n = 220,000) | Potency, µM (highest dose often 75.3 µM), without a hit: at the highest dose activity, negative = inhibition, most hits filed as inhibitors;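 also: potency is read from the fitted curve at half-maximal effect; plate controls were no enzyme wells and a reference inhibitor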
12-hLO inh: qHTS Assay for Inhibitors of 12-hLO (12-human lipoxygenase). actives 0.12% (n = 150,000). purified 12-hLO, xylenol orange hydroperoxide absorbance. Potency, µM (doses to about 57.1 µM), for inactives: top-dose activity change, negative = inhibition, hits mostly inhibitors; active = well fitted inhibition curve with a large enough effect; inconclusive = small, poorly fitted or top-dose-only effect; also: potency is read from the fitted curve at half-maximal effect; nearly all actives have a fitted effect of over 55% in size
Target sequence (P18054 whole entry, looked up): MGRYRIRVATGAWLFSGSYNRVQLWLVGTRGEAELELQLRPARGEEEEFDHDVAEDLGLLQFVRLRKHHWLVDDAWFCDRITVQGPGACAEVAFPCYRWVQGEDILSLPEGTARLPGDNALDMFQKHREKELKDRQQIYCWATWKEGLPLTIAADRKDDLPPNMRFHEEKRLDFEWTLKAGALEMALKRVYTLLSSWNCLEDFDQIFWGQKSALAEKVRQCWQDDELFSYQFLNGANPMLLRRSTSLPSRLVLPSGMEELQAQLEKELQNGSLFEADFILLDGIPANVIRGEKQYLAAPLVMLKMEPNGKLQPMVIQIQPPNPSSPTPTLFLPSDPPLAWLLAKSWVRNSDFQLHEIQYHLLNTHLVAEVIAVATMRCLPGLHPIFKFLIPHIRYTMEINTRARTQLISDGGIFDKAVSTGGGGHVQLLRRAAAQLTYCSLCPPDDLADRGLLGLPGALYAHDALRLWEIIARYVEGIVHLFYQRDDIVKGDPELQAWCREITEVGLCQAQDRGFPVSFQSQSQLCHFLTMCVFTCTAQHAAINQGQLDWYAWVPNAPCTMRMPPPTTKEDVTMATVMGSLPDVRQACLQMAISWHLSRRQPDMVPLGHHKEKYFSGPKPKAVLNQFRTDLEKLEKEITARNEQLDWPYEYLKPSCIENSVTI
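Purified human 12hLO (150 nM), preincubated 15 min with compound, then 40 uM arachidonic acid for 30 min, room temperature, Hepes pH 7.0 with 0.01% Triton X-100. Hydroperoxide detected by ferrous iron/xylenol orange; 573/405 nm absorbance ratio gives reaction progress.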
HPGD inh: qHTS Assay for Inhibitors of HPGD (15-Hydroxyprostaglandin Dehydrogenase); actives 4.3% (n = 150,000); Potency, µM, for the others: at the top dose activity change, negative = inhibition, hits mostly inhibitors; 15-hydroxyprostaglandin dehydrogenase [NAD(+)] (Homo sapiens), P15428; purified HPGD, NADH fluorescence kinetic, PGE2 substrate; also: potency is read from the fitted curve at half-maximal effect
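NADH formation kinetics: reaction with 30 uM PGE2 and 1 mM NAD+ (final), 20 nM enzyme, Tris-HCl pH 8 with Tween 20, after 15 min compound preincubation at room temperature. Fluorescence change, last versus first of five reads.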
LMNA splice mod: qHTS Assay for Modulators of Lamin A Splicing. Potency, µM (top dose mostly 46.1 µM), for inactives: at the top dose ratio change, negative = inhibition, most hits filed as inhibitors. AID 1487, 2009. HeLa LMNA splicing GFP/RFP minigene ratio, 48 h. actives 0.01% (n = 200,000); active = well fitted inhibition curve with a large enough effect in the signal ratio, with a control signal flat, not every such curve was filed as active; inconclusive = small, poorly fitted or top-dose-only effect, or effect the other way, or a change in a side signal; the % refers to the signal ratio; also: potency is read from the fitted curve at half-maximal effect
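S3 HeLa stable clones carrying a lamin A-EGFP splicing minigene plus DsRed2 were seeded at 600 cells/well in Opti-MEM with 2% FBS, pin-dosed and incubated 48 h at 37°C. Acumen cytometry (488 nm) gave the GFP/RFP total-intensity ratio.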
PNC assembly inh: High Content Assay for Compounds that inhibit the Assembly of the Perinucleolar Compartment; actives 3.1% (n = 140,000); activity change (PNC), negative = inhibition, % at 10 µM; PC3M PTB-GFP, PNC prevalence imaging, 16 h; stronger effect = lower value;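 active = readout at or below -70, meaning at least 70% loss of cells showing the perinucleolar compartment, a nuclear body marking cancer cells; inconclusive = readout between -30 and a set limit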;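 also: plate controls were DMSO wells for no effect and camptothecin positive control wells for full effect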
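Read-out is percentage of cells bearing a perinucleolar compartment, from automated 20x imaging of fixed, Hoechst-stained PC3M PTB-GFP cells. Cells were seeded 4 h, then exposed 16 h to compound (23 nl of library stock) in duplicate plates.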
* hit, by the source's call; ? = inconclusive; nt = no result shown; [ ] = remark or other dose. The list is not random: actives were taken first. Their share in the collection is about 10%. Unless noted, calls follow the shape of the dose curve; as a rule, active = well fitted inhibition curve with a large enough effect (not every such curve was filed as active); inconclusive = small, poorly fitted or top-dose-only effect, or another doubt; inactive = no such curve, though single readings can be large or run the other way. Unless noted, % is scaled to controls: 0 for no effect and ±100 for the full control effect.

SMILES | ALDH1A1 inh | 12-hLO inh | HPGD inh | LMNA splice mod | PNC assembly inh
CNC(=O)c1cc2cc(OC)ccc2oc1=N | ? | -6.4% | ? | 1.1% | 18.2
Cc1ccc(C(C(=O)NC2CCCC2)N(Cc2ccc(F)cc2)C(=O)c2csnn2)o1 (configuration not stated) | 14.1µM* | -4.7% | -6.3% | ? | ?
CC(C)(C)OC(=O)N1CCC(c2c(C(=O)N3CCN(c4ccc(Cl)cc4)CC3)cnn2-c2ccc(F)cc2F)CC1 | nt | nt | nt | -11.8%[46 µM] | nt
COCCn1c(=S)[nH]c2cc(C(=O)NCC3CCCO3)ccc2c1=O (configuration not stated) | 15.8µM* | 3.1% | -9.2% | -5.4% | 46.1
CC(C)(C)NC(=O)CSc1nnc(NC(=O)c2ccccc2Cl)s1 | -5.3% | nt | nt | 5.9%[9.22 µM] | nt
CS(=O)(=O)c1ccc(Cl)c(NC(=O)CCl)c1 | 3.16µM* | nt | nt | nt | nt
Cc1ccc(-c2c3c([nH]c(=S)c2C#N)CCCC3)o1 | 7.94µM* | -21.8% | 8.91µM* | 8.6% | -4.8
Cc1noc(NS(=O)(=O)c2ccc(NC(=O)COc3ccc(Cl)cc3Cl)cc2)c1C | 10.2% | -21.2% | 15.8µM* | -2.4% | 22.9
CCOC(=O)C1CCCN(C(=O)c2cn(CC)c3ccc(S(=O)(=O)N4CCCC4)cc3c2=O)C1 (configuration not stated) | ? | 1.3% | -6.5% | -3.9% | 19.8
COc1ccc(OC)c(NC(=O)CC2SC(=NCc3ccccc3)NC2=O)c1 (configuration not stated) | 39.8µM* | nt | nt | ? | nt
O=C(NCC1CCCO1)c1csc2c1CCCCC2 (configuration not stated) | -12.4% | 4.0% | 25.1µM* | 3.4% | 17.7
Cc1ccc(N(CC(=O)NCC2CCCO2)C(=O)Cn2nnc(-c3cccs3)n2)cc1 (configuration not stated) | -3.0% | nt | nt | 5.8%[46 µM] | nt
O=C(Oc1ccc(-c2csnn2)cc1)c1cccs1 | 2.7% | nt | nt | nt | nt
O=C(Nc1cccc(F)c1)N1CC[C@@]2(CCCN(C(=O)c3ccco3)C2)C1 | ? | 1.9% | 4.7% | nt | nt
Cc1cccc(NC(=O)CCCCCN2C(=O)c3ccccc3C2=O)n1 | ? | 19.3% | 25.1µM* | -0.6% | 36.5
Cc1cc(C(F)(F)F)nn1CC(=O)NCc1ccccc1 | -5.8% | 1.0% | 0.8% | 16.4% | 1.0
O=C(CCCn1c(=O)c2cccn2c2ccccc21)Nc1cccc(Cl)c1 | nt | nt | nt | -17.7%[46 µM] | nt
Cc1c(C(=O)Nc2ccc(F)c(F)c2)oc2ccc(S(=O)(=O)N(C)C3CCCCC3)cc12 | nt | nt | nt | -17.9%[46 µM] | nt
Cc1ccc2nc(NC(=O)CSc3nc4c(c(=O)n3C)SC(C)C4)sc2c1 (configuration not stated) | 14.1µM* | -16.9% | ? | -21.5% | -2.6
O=C1COc2ccc(C(=O)COC(=O)c3cnc(Cl)c(Cl)c3)cc2N1 | 1.26µM* | nt | nt | ? | nt
O=C(c1cnccn1)N1CCC2(CCN(Cc3nccs3)CC2)CC1 | -2.2% | 0.0% | -6.1% | nt | nt
CCOC(=O)C1(CCCc2ccccc2)CCN(C(=O)c2cncs2)CC1 | 5.62µM* | nt | nt | nt | nt
COc1ccc(C2c3sc(=O)[nH]c3SC3C(=O)N(c4ccccc4)C(=O)C32)cc1 (configuration not stated) | 22.4µM* | -21.0% | -5.8% | -8.0% | ?
O=C(CCN1C(=O)c2ccccc2C1=O)Nc1ccc2c(c1)OCCO2 | ? | 1.6% | -14.4% | -2.2% | -88.7*
Cc1ccc(-n2nc(C)c3c(C(=O)NCc4ccccc4)cc(C4CC4)nc32)cc1 | nt | nt | nt | 12.6%[46 µM] | nt
SMILES | ALDH1A1 inh | 12-hLO inh | HPGD inh | LMNA splice mod | PNC assembly inh
Cc1cc2oc(=O)cc(CSc3nc(N)cc(N)n3)c2cc1C(C)C | 17.8µM* | -7.3% | -27.3% | 0.5% | ?
Cc1ccc(N2NC(C)(c3cccs3)NC2=S)cc1 (configuration not stated) | 17.8µM* | ? | -21.2% | 14.6% | 32.0
O=C(CN1C(=O)CCSc2ccc(S(=O)(=O)N3CCCC3)cc21)Nc1cccc(Cl)c1 | nt | nt | nt | 14.6%[46 µM] | nt
Cc1ccc([N+](=O)[O-])cc1NC(=S)NC(=O)c1cccnc1 | -6.0% | nt | nt | -4.1%[46 µM] | nt
CC(=O)C1(C)CC2=C(CCCC2(C)C)CC1C (configuration not stated) | ? | -0.8% | -12.1% | nt | nt
Cc1ccn2cc(-c3ccc(NS(=O)(=O)c4ccccc4)cc3)nc2c1 | -4.8% | -1.9% | 22.4µM* | ? | 17.9
CC1CCN(C(=O)c2ccc3c(c2)OCCO3)CC1 | -4.2% | -0.6% | 0.398µM* | 12.2% | ?
Cc1ccccc1C(=O)Nc1nncs1 | 10.2% | 4.5% | -9.4% | -6.1% | 5.6
Cc1ccc(NC(=O)C(C)Sc2nc(=O)cc(N)n2-c2ccccc2)cc1 (configuration not stated) | 11.2µM* | -19.5% | -15.5% | -8.0% | -20.6
Clc1cc2c(c(CSC3=NCN(CC4CC4)CN3)c1)OCOC2 | -6.4%[13.5 µM] | -0.1%[11.4 µM] | -5.1% | nt | nt
Cc1ccc(NC(=O)CSC2=C(C#N)C(c3ccc4c(c3)OCO4)C3=C(CCCC3=O)N2)c(C)c1 (configuration not stated) | 14.1µM* | -28.7% | ? | ? | 12.2
O=C(OCCN1C(=O)c2cccc3c(N4CCOCC4)ccc(c23)C1=O)c1ccccc1Cl | -14.4% | -1.2% | -26.9% | ? | ?
Cc1ccsc1/C=N/n1c(-c2ccccn2)n[nH]c1=S | ? | -27.5% | 28.2µM* | 2.7% | ?
CCOc1ccccc1C(=O)N1CCOCC1 | 1.8% | 0.8% | -2.2% | 3.3% | -13.4
N#Cc1ccc(CN2CCC3(CC2)CCN(C(=O)c2ccncc2)CC3)cc1 | -1.1% | 0.4% | 1.5% | nt | nt
O=C(NC(=S)Nc1ccc(S(=O)(=O)Nc2nccs2)cc1)c1ccccc1F | 2µM* | nt | nt | nt | nt
N#Cc1c(N)nc(SCc2ccncc2)c(C#N)c1-c1cccs1 | ? | -3.0% | ? | ? | 50.1
CCCCN(CCCC)C(=O)/C=C/c1cccc([N+](=O)[O-])c1 | 4.47µM* | -13.4% | -17.3% | -14.9% | 17.8
CC(C)=CCC/C(C)=C/CO/N=C1/C[C@@H](O)[C@@H](O)[C@@H]2[C@@H]3C(=O)N(Cc4ccccc4)C(=O)[C@H]3CC[C@@H]12 | 5.3%[13.5 µM] | nt | nt | nt | nt
COc1cccc2c1C(=O)c1c(O)c3c(c(O)c1C2=O)C[C@](O)(C(=O)CO)C[C@@H]3O[C@H]1C[C@H](N)[C@@H](O)[C@H](C)O1 | nt | nt | nt | -11.0% | nt

Screening results as filed in PubChem.
